From PubChem BioAssay (EPA / NIEHS)
Inconclusive results are not listed. Calls of active or inactive are those of the source. The calls were made as follows, unless noted: active = hit-call score of the fitted dose curve at least 0.9, where 1 is the maximum; inactive = score below 0.9.

Columns and labels:
[1] = molecular target: Nucleoli Translocation, AR (gene 367) (UniProt P10275); assay: UPITT_HCI_U2OS_AR_TIF2_Nucleoli_Antagonist: University of Pittsburgh U2OS Androgen Receptor-Transcriptional Intermediary Factor 2 (AR-TIF2) Antagonism High Content Imaging Assay for Nucleoli Translocation (AID 2283997; active = hit-call score of the fitted dose curve at least 0.9, where 1 is the maximum)
How it was run: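 Compounds are added at 20 uM final concentration in 0.2% DMSO to U2OS cells carrying AR-RFP and TIF2-GFP fusions. Nucleolar AR-RFP fluorescence is then quantified by automated imaging. Antagonism is fitted positively against DHT baseline.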

[2] = molecular target: Ratio of Nucleoli Translocation and Cytoplasm, AR (gene 367) (UniProt P10275); assay: UPITT_HCI_U2OS_AR_TIF2_Nucleoli_Cytoplasm_Ratio_Agonist: University of Pittsburgh U2OS Androgen Receptor-Transcriptional Intermediary Factor 2 (AR-TIF2) Agonism High Content Imaging Assay for Ratio of Nucleoli Translocation and Cytoplasm (AID 2284000; active = hit-call score of the fitted dose curve at least 0.9, where 1 is the maximum;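 also: hits raise the red nucleolar to cytoplasm ratio above vehicle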)
How it was run: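 Human osteosarcoma U2OS line, AR-RFP plus TIF2-GFP; compounds 0.195–50 uM final, 0.5% DMSO. Readout: nucleolar/cytoplasmic RFP ratio by HCI, positive direction vs DMSO baseline.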

[3] = CCTE_Harrill_HTTr_Viability_MCF7: CCTE's 6-hour Cell Viability Assessment for the High-Throughput Transcriptomics (HTTr) Platform, in MCF-7 cells cultured in DMEM + 10% fetal bovine serum, Harrill Lab (AID 2284010)
How it was run: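 PI exclusion, high-content imaging; 8-pt dilution series, 6 h exposure; bidirectional fit vs DMSO (neg. ctrl/baseline); gain of signal = loss of membrane integrity.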

[4] = CCTE_Harrill_HTTr_Apoptosis_MCF7: CCTE's 6-hour Apoptosis Assessment for the High-Throughput Transcriptomics (HTTr) Platform, in MCF-7 cells cultured in DMEM + 10% fetal bovine serum, Harrill Lab (AID 2284011)
How it was run: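 MCF-7 cells in DMEM + 10% FBS exposed 6 h to chemicals over an eight-point dilution series. Caspase-3/7 activation imaged by high-content CellEvent Green staining; fitted bidirectionally versus DMSO.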

[5] = CCTE_Harrill_HTTr_CellCount_MCF7: CCTE's Cell Proliferation Assessment for the High-Throughput Transcriptomics (HTTr) Platform, Harrill Lab (AID 2284012; active = hit-call score of the fitted dose curve at least 0.9, where 1 is the maximum;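 also: count of Hoechst-stained nuclei per well by high-content imaging in MCF-7 cells; cells exposed to compound for six hours; intended direction is loss of nuclei count meaning fewer cells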)
How it was run: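 Readout: Hoechst nuclear count by high-content imaging. MCF-7, 8-point dilution series, 6 h exposure. Bidirectional fit vs DMSO baseline.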

THRB (gene 7068) = THRB (gene 7068) (UniProt P10828); assay: TOX21_TRB_COA_Agonist_Followup_ratio: Tox21 Thyroid Hormone Receptor beta Agonism through Coactivator Recruitment Follow-Up Assay, Ratio (AID 2283963)
How it was run: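 First, the GST-fused TRβ ligand-binding domain (5.0 nM) was incubated with test compound in 0.10% BSA. Next, fluorescein-tagged SRC-2 peptide (200 nM) and terbium anti-GST antibody (2 nM) were added. Finally, TR-FRET emission ratios were normalized against DMSO and T3 controls.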

[6] = TOX21_TR_RXR_BLA_Agonist_Followup_viability: Viability Assessment in the Tox21 Thyroid Hormone Receptor beta Retinoid X Receptor alpha (RXRa) Agonism Beta-lactamase (BLA) Follow-Up Assay (AID 2283970; active = hit-call score of the fitted dose curve at least 0.9, where 1 is the maximum)
How it was run: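 CellTiter-Glo ATP quantitation as viability read-out in RXRa-bla HEK293T cells (2,500/well, charcoal-stripped 2% FBS medium), 16h compound incubation at 37C. Loss of signal versus DMSO taken as cytotoxicity, analyzed by bidirectional curve fitting.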

[7] = molecular target: Nucleoli Translocation, AR (gene 367) (UniProt P10275); assay: UPITT_HCI_U2OS_AR_TIF2_Nucleoli_Agonist: University of Pittsburgh U2OS Androgen Receptor-Transcriptional Intermediary Factor 2 (AR-TIF2) Agonism High Content Imaging Assay for Nucleoli Translocation (AID 2283998; active = hit-call score of the fitted dose curve at least 0.9, where 1 is the maximum)
How it was run: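 U2OS cells expressing RFP-tagged human AR and GFP-tagged TIF2; red fluorescence in nucleoli quantified by high-content imaging. Primary screen at 20 uM final (0.2% DMSO); concentration-response 0.195–50 uM (0.5% DMSO), fitted upward versus DMSO.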

DIO1 (gene 1733) = assay: CCTE_GLTED_hDIO1: CCTE's human Deiodinase 1 (DIO1) Inhibition Assay, Great Lakes Toxicology and Ecology Division (GLTED) Lab (AID 2283987; active = hit-call score of the fitted dose curve at least 0.9, where 1 is the maximum;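 also: isolated human DIO1 enzyme in a cell-free setup rather than cells; enzyme activity read as free iodide liberated from substrate via Sandell-Kolthoff colorimetry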)
How it was run: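 Cell-free human DIO1 enzyme incubated 3 h with test chemical; iodide freed from substrate then measured by Sandell-Kolthoff absorbance. Run in triplicate; loss of signal relative to DMSO taken as inhibition.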

[8] = CCTE_Shafer_MEA_acute_spike_number: CCTE's Neural Acute Assay for Total Number of Spikes, Shafer Lab (AID 2284008)
How it was run: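 Rat primary cortical neurons on 48-well MEA plates, DIV 13 or 15, at 37 C. 40 min baseline then 40 min with compound (0.03-40 uM); spikes detected at 8x rms noise, expressed as percent change from baseline.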

[9] = CCTE_Shafer_MEA_acute_firing_rate_mean: CCTE's Neural Acute Assay for Mean Firing Rate, Shafer Lab (AID 2284009);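 also: analyzed for loss of signal so actives lower firing rate relative to DMSO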
How it was run: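 Rat cortical neuron cultures matured to DIV 13 or 15, equilibrated 20 min at 37 C, then recorded 40 min for baseline. Compound (0.03-40 uM) added and a further 40 min recorded; percent change in mean firing rate calculated per well.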

[10] = CCTE_Shafer_MEA_acute_burst_number: CCTE's Neural Acute Assay for Single-Electrode Bursts, Shafer Lab (AID 2284013)
How it was run: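 Percent change in single-electrode burst number per well, from 40-min recordings taken before and after adding compound (0.03-40 uM) to primary rat cortical neurons on MEA plates at DIV 13 or 15, 37 C.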

[11] = CCTE_Shafer_MEA_acute_burst_duration_mean: CCTE's Neural Acute Assay for Mean Burst Duration, Shafer Lab (AID 2284014);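 also: hits are decreases in mean burst duration relative to DMSO controls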
How it was run: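 Rat cortical cultures, DIV 13/15; 40 min baseline, then 40 min with compound (0.03-40 uM), 37 C. Spikes: 300-5000 Hz band-pass, 8x rms threshold. Read-out: % change in mean single-electrode burst duration, DMSO-referenced, loss direction.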

[12] = CCTE_Shafer_MEA_acute_per_burst_spike_number_mean: CCTE's Neural Acute Assay for Average Number of Spikes Per Burst, Shafer Lab (AID 2284015);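 also: hits are decreases in mean spikes per burst versus baseline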
How it was run: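 Read-out: percent change in mean spikes per burst, each well's post-exposure 40-min recording versus its own 40-min baseline. Rat cortical cultures, DIV 13 or 15, compounds 0.03-40 uM; DMSO is negative control, loss-of-signal fitting.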

[13] = CCTE_Shafer_MEA_acute_interburst_interval_mean: CCTE's Neural Acute Assay for Mean Interburst Interval, Shafer Lab (AID 2284016);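 also: percent change of mean interburst interval versus each well's own pre-dose baseline; curves fitted for decrease in interburst interval relative to DMSO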
How it was run: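 Rat cortical cultures, DIV 13/15; 20 min equilibration, 40 min baseline, compound 0.03-40 uM, 40 min re-recording, 37 C. Spikes detected at 8x rms noise (300-5000 Hz band-pass). Endpoint: % change in interburst interval, fitted in loss direction vs DMSO.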

[14] = CCTE_Shafer_MEA_acute_burst_percentage_mean: CCTE's Neural Acute Assay for Percentage of Spikes in a Burst, Shafer Lab (AID 2284017);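 as to AC50: curve fitted for loss of signal so potency reflects decreased burst percentage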
How it was run: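 Rat cortical cultures, DIV 13/15, 37 C. Spikes detected at 8x rms noise (300-5000 Hz band-pass). Burst spikes/total spikes averaged across electrodes per well; % change post- vs pre-treatment (40 min each), loss-of-signal fit vs DMSO.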

[15] = molecular target: Retinoic acid receptor RXR-alpha (Homo sapiens) (UniProt P19793); assay: TOX21_TR_RXR_BLA_Agonist_Followup_ratio: Tox21 Thyroid Hormone Receptor beta Retinoid X Receptor alpha (RXRa) Agonism Beta-lactamase (BLA) Follow-Up Assay, Ratio (AID 2283968; active = hit-call score of the fitted dose curve at least 0.9, where 1 is the maximum)
How it was run: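 Read-out: blue/green (460:530 nm) FRET ratio from cleaved vs uncleaved CCF4 substrate, fitted for gain of signal relative to DMSO. Cells: HEK293T with RXRa-UAS-bla reporter; 16 h compound exposure, 11 concentrations, triplicate.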

Measured: AC50

Chain of Retinoic acid receptor RXR-alpha (Homo sapiens) (P19793 whole entry, looked up): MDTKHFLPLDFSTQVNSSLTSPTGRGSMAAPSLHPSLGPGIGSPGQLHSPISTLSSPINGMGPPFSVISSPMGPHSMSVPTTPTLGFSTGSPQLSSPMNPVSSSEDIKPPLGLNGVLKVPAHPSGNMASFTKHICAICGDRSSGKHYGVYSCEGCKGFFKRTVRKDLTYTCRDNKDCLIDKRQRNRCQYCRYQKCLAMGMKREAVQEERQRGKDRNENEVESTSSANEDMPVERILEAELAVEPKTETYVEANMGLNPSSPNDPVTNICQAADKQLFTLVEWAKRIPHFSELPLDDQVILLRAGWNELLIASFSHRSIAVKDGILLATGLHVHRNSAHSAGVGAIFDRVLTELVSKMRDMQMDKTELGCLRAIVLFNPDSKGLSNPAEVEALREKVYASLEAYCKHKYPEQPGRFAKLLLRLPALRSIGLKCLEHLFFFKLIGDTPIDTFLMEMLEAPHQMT
Chain of Ratio of Nucleoli Translocation and Cytoplasm, AR (gene 367) (P10275 whole entry, looked up): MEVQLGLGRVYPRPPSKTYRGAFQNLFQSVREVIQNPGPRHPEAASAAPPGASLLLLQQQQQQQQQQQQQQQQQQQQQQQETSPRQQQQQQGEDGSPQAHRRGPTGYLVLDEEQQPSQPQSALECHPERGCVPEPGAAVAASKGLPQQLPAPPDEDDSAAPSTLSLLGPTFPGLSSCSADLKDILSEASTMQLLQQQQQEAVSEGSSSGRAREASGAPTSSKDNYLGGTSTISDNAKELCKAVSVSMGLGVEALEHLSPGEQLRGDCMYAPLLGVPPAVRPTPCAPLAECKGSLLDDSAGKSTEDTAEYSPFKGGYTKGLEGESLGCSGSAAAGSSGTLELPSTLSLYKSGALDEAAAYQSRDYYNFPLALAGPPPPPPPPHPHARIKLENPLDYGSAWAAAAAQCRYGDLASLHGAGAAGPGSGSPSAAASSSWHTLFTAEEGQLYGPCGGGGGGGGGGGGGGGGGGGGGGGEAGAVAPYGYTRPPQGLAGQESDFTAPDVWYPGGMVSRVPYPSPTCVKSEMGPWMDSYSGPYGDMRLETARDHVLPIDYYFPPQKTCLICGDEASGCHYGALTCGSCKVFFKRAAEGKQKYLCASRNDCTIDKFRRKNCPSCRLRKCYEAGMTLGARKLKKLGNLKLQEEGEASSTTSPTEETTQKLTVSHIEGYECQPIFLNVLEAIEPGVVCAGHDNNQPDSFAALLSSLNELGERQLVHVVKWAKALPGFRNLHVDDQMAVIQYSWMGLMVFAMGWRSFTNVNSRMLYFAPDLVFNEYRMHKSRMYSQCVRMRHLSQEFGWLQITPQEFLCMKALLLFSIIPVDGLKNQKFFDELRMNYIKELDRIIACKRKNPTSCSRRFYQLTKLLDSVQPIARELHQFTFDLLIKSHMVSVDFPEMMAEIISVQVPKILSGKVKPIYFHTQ
Chain of Nucleoli Translocation, AR (gene 367) (P10275 whole entry, looked up, the tested form may be a part): as the sequence (P10275 whole entry, looked up) above
Chain of THRB (gene 7068) (P10828 whole entry, looked up, the tested form may be a part): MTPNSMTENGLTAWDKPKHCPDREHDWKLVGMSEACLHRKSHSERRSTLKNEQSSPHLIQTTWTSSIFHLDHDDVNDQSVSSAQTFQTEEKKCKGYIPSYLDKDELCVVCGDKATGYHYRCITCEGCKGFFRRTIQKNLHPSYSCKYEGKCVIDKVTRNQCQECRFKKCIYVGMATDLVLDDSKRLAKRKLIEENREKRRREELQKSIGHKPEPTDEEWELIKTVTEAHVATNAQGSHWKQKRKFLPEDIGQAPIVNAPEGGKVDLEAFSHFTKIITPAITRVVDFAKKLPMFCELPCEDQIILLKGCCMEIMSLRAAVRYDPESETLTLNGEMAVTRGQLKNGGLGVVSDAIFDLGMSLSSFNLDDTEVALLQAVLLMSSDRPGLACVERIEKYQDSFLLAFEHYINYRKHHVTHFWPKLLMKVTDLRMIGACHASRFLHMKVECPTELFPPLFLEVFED

OCc1cccc(Oc2ccccc2)c1
inactive: [1] | [2] | [3] | [4] | [5]

CC(=O)Nc1ccc(C(=O)CCl)cc1
inactive: THRB (gene 7068) | [3] | [4] | [5]
active: [6] 69.1 µM

CCCCC1CCC(O)CC1 (centres undefined)
inactive: [1] | [2]

Nc1ccc(N)c2c1C(=O)c1ccccc1C2=O
inactive: [1] | [7] | [2]

CCOc1ccc(N=Nc2ccc(C=Cc3ccc(N=Nc4ccc(OCC)cc4)cc3S(=O)(=O)O)c(S(=O)(=O)O)c2)cc1
active: DIO1 (gene 1733) 0.72 µM

Cc1ccc(S(=O)(=O)Oc2ccc(N=Nc3ccc(-c4ccc(N=Nc5c(O)ccc6cc(S(=O)(=O)O)cc(S(=O)(=O)O)c56)c(C)c4)cc3C)cc2)cc1
inactive: [1] | [7] | [2]

CCOC(=O)C(C#N)=C(c1ccccc1)c1ccccc1
inactive: [8] | [9] | [10] | [11] | [12] | [13] | [14]

CCc1ccc(O)cc1
inactive: [1] | [3] | [4] | [5]

CC1CCC(C(C)C)C(O)C1 (centres undefined)
inactive: [1] | [3] | [4] | [5]

CCCCCCCCSCCO
active: [1] 59 µM
inactive: [7] | [2]

C[C@H](CCC(=O)NCC(=O)O)[C@H]1CC[C@H]2[C@@H]3[C@H](O)C[C@@H]4C[C@H](O)CC[C@]4(C)[C@H]3C[C@H](O)[C@]12C
inactive: THRB (gene 7068) | [15] | [6] | [3] | [4]

CC(CN=Cc1ccccc1O)N=Cc1ccccc1O (centres undefined)
inactive: [8] | [9] | [3] | [4] | [5] | [10] | [11] | [13] | [14]
active: [12] 15 µM

C[C@H]1O[C@@H](O[C@H]2[C@@H](O)C[C@H](O[C@H]3[C@@H](O)C[C@H](O[C@H]4CC[C@@]5(C)[C@H](CC[C@@H]6[C@@H]5C[C@@H](O)[C@]5(C)[C@@H](C7=CC(=O)OC7)CC[C@]65O)C4)O[C@@H]3C)O[C@@H]2C)C[C@H](O)[C@@H]1O
inactive: [1] | [3] | [4] | [5]

CCCCCCCCC=CCCCCCCCC1=NCCN1CCO
active: DIO1 (gene 1733) 36.3 µM | [1] 93 µM | [7] 13.3 µM | [2] 13.7 µM

OCCCCC(O)CO (centres undefined)
inactive: THRB (gene 7068) | [15]

CC(C=O)Cc1ccc(C(C)(C)C)cc1 (centres undefined)
inactive: [1] | [7] | [2] | [3] | [4] | [5]

CCCCCCCCCCCCCCN(CCO)CCO
active: DIO1 (gene 1733) 30.6 µM

CN(C)C(=S)SC(=S)N(C)C
inactive: [8] | [9] | [10] | [11] | [12] | [13] | [14]

CCCCCCCCCCCCCC(=O)OCC(O)CO (centres undefined)
inactive: [7] | [2]

CCOC(=O)[C@@H](C)Oc1ccc(Oc2nc3ccc(Cl)cc3o2)cc1
inactive: [1] | [7] | [2] | [3] | [4] | [5]

O=C(Nc1ccc2c(O)c(N=Nc3ccc(N=Nc4ccc(S(=O)(=O)O)cc4)cc3)c(S(=O)(=O)O)cc2c1)c1ccccc1
active: [13] 15 µM | [14] 15 µM
inactive: [8] | [9] | [10] | [11] | [12]

C=C1CC[C@H](O)C/C1=C/C=C1\CCC[C@]2(C)[C@@H]([C@H](C)/C=C/[C@H](C)C(C)C)CC[C@@H]12
inactive: [3] | [4] | [5]
active: DIO1 (gene 1733) 19.8 µM

CCc1cc(Cc2cc(CC)cc(C(C)(C)C)c2O)c(O)c(C(C)(C)C)c1
active: [1] 62.2 µM | [7] 77.1 µM | [2] 91.2 µM
inactive: [3] | [4]

O=Cc1ccccc1S(=O)(=O)O
inactive: THRB (gene 7068) | [15] | [6]

CC(C)CCCCCCc1ccc(OCCOCCO)cc1
inactive: [1]

CC(C)CCCCCCCCCCCCCCC(=O)O
active: DIO1 (gene 1733) 72.8 µM
inactive: [3] | [4] | [5]

CC(=O)O[C@@H]1CC2CCC1(C)C2(C)C (some centres undefined)
inactive: [1] | [3] | [4]

Cc1cc(C)nc(NS(=O)(=O)c2ccc(N)cc2)n1
inactive: THRB (gene 7068) | [15] | [6] | [3] | [4]

O=CN1CCOCC1
inactive: [8] | [9] | [10] | [11] | [12] | [13] | [14]

Oc1ccc2cc(SSc3ccc4cc(O)ccc4c3)ccc2c1
active: DIO1 (gene 1733) 2.62 µM

CCCCC(CC)COC(=O)c1ccc(O)cc1 (centres undefined)
active: DIO1 (gene 1733) 85.4 µM

N[C@@H](Cc1cc(I)c(Oc2cc(I)c(O)c(I)c2)c(I)c1)C(=O)O
inactive: [15] | [6] | [3] | [4] | [5]

C=CC(C)(O)CCC=C(C)C (centres undefined)
inactive: [8] | [9] | [3] | [4] | [10] | [11] | [12] | [14]
active: [13] 15 µM

CC(=O)O[C@H]1C[C@@H]2CC[C@@]1(C)C2(C)C
inactive: [1]

CC(=O)C1(C)CC2=C(CCCC2(C)C)CC1C (centres undefined)
inactive: [1] | [7] | [2] | [3] | [4] | [5]

BrCc1cccc(Oc2ccccc2)c1
inactive: [1] | [7] | [2]
